Reference: PubChem BioAssay AID1220 (Sanford-Burnham Center for Chemical Genomics, 2008)
In all, about 190,000 compounds went through this assay and about 1,300 (0.68%) were called active. This is one part of a sample in which actives are shown more often than they occur. No stated cut-off is given here; in the data, active means inhibition above about 50%; inactive means the rest.

Target: Mannose-6-phosphate isomerase (Homo sapiens) (UniProt P34949)
Test: human PMI inhibitors, high substrate, primary screen, biochemical, fluorescence intensity, high mannose 6-phosphate (AID 1220)
Details: recombinant PMI enzyme, coupled fluorescence intensity; at 20 µM; stronger effect = higher value

Mannose-6-phosphate isomerase (Homo sapiens), sequence (P34949 whole entry, looked up): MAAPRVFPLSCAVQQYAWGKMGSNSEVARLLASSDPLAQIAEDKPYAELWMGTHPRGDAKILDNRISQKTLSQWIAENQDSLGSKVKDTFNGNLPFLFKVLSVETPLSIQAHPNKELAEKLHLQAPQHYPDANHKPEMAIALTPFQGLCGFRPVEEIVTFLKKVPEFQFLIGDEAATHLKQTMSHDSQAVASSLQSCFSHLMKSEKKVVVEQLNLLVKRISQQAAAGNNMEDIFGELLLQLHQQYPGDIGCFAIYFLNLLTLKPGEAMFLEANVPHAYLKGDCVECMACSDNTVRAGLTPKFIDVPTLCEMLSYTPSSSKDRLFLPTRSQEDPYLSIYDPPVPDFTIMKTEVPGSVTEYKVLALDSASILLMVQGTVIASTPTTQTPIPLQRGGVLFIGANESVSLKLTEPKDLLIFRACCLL

inhibition, inactive:
CN(C)S(=O)(=O)c1ccc(C(=O)Nc2cc(=O)n(C)c(=O)n2C)cc1 3.9%
Fc1ccccc1CNc1cc(Cl)cc(Cl)c1 5.3%
O=C(CCOc1ccccc1)Nc1cccc([N+](=O)[O-])c1 -0.7%
CC1(C)Cc2c(sc3nc(-c4cc5ccccc5o4)n(N)c(=O)c23)CO1 7%
Cc1onc(-c2c(F)cccc2Cl)c1C(=O)N1CCCc2ccccc21 4.2%
CCOC(=O)c1c(C)cc(=O)oc1C 3.9%
Cc1ccc(N=Cc2cc3c(cc2O)OC(N)=C(C#N)C3c2ccccc2)cc1 (configuration not stated) 10.5%
N#CC1=C(N)N(c2ccccc2C#N)C2=C(C(=O)CCC2)C1c1ccsc1 (configuration not stated) 19.7%
COc1ccc(-n2cc(CNCCCn3ccnc3)c(-c3ccccc3Cl)n2)cc1 1.9%
O=C(Nc1c(F)cc(F)cc1Br)C1CCCO1 (configuration not stated) 15.5%
COc1ccc(CCNC(=O)CCC(=O)Nc2nnc(C(C)C)s2)cc1OC 3.2%
CCn1c(CNc2ccc(F)cc2)nnc1SCC(=O)N1CCCc2ccccc21 27.9%
CCOC(=O)N1CCN(Cc2ccccc2Cl)CC1 4.6%
CCOC(=O)C1CCCN(C(=S)NC2CCCCC2)C1 (configuration not stated) 2.4%
COc1ccc(N2CSC3=C(C#N)C(c4cc(OC)c(OC)cc4OC)CC(=O)N3C2)c(OC)c1 (configuration not stated) 36.9%
Cc1ccc(-c2cnc(-c3ccncc3)o2)cc1 -3.1%
COc1ccccc1N1CCN(C2=Nc3cccc4cccc2c34)CC1 27.3%
O=C(Oc1ccc(Cl)c2ccccc12)N1CCCCC1 -3.1%
C=CCc1cccc2cc(C(=O)NCc3cccnc3)c(=O)oc12 3.6%
CCNc1nc(NCC)n2c(SCC(=O)c3ccc(C(C)C)cc3)nnc2n1 -21%
Cc1ccc(-n2nc3ccc(N)cc3n2)cc1 31.3%
Cc1cc(N)n2ncc(-c3ccc(F)cc3)c2n1 6.9%
CCOC(=O)C(Cc1ccccc1)c1ccnc2nc(N)nn12 (configuration not stated) -9.3%
c1ccc(Nc2ccc3c4c(cccc24)CC3)cc1 17.7%
CN(C)/C=N/c1nc(-c2ccc3c(c2)OCO3)cs1 7.4%
S=C(Nc1ccc(Cl)cc1)Nc1cccc2cnccc12 12.2%
COC(=O)c1[nH]c2ccccc2c1NC(=O)CNC1CCCCC1 11.8%
COc1ccc(-c2nnn(CC(=O)N(CCCN3CCOCC3)C(C(=O)NC3CCCC3)c3ccco3)n2)cc1 (configuration not stated) 8.7%
CCOc1ccccc1NC(=O)CN(c1ccc(OC)cc1OC)S(=O)(=O)c1ccccc1[N+](=O)[O-] -0.9%
CC1Oc2ccccc2C=C1/C=C1/SC(N2CCOCC2)=NC1=O (configuration not stated) 26.6%
CCn1c(CSCc2ccc(Cl)cc2)n[nH]c1=S -10.7%
CCOc1cc(NC(=S)NCC2CCCO2)c(OCC)cc1NC(=O)c1ccccc1 (configuration not stated) 17.7%
CCN(CC)c1nc(N)c2c(N)nc3c(c2c1C#N)CC(c1ccccc1)O3 (configuration not stated) 31.2%
CCc1ccccc1S(=O)(=O)Cc1ccc(C(=O)NCc2ccc3c(c2)OCO3)o1 -1.6%
CCC(Sc1ncccc1C(=O)O)C(=O)N1CCCC1 (configuration not stated) -5.9%
CCc1nnc(NC(=O)c2ccc(N(C)S(=O)(=O)c3ccccc3)cc2)s1 -6.4%
CCOC(=O)CC(NS(=O)(=O)c1ccc(OC)c(C)c1)c1cccc([N+](=O)[O-])c1 (configuration not stated) 12.1%
Cc1ccc(-c2nc(SCC(=O)Nc3cc(S(=O)(=O)N4CCCCC4)ccc3Cl)n[nH]2)cc1 10.9%
COc1ccc(OCC(=O)Nc2cccc3ncccc23)cc1 3.4%
O=c1c2c(nc3n1CCCCC3)-c1ccccc1CC21CCCCC1 1.4%
O=C(c1cccc(Br)c1)N1CCN(S(=O)(=O)N2CCOCC2)CC1 -0.4%
O=C(NCC1CCCO1)C(=O)NCC(c1ccco1)N1CCN(c2ccccc2)CC1 (configuration not stated) -4.7%
O=C(Cn1ccccc1=O)c1ccc(Cl)cc1 -5.5%
CC(=O)OCCN(C)c1cc(SC(C)C)c2nonc2c1[N+](=O)[O-] 24.4%
Cc1nc2ccc(NC(=O)c3cc(S(=O)(=O)N4CCOCC4)ccc3C)cc2s1 5.6%
COc1cccc2c(=O)cc(C)n(CC(=O)Nc3ccccc3C)c12 -2.8%
O=C1c2ccccc2C(=O)N1Cc1nc(-c2ccccc2)no1 -1.3%
CSc1ccc(CN2CCN(Cc3ccc([N+](=O)[O-])cc3)CC2)cc1 4%
COc1cc(OCC(N)=O)cc(OC)c1OC 7.1%
O=C(NCCc1ccc(Cl)cc1)c1cnc2n(c1=O)CCS2 4.8%
CCc1nnc(N/N=C/c2ccc(-c3ccc([N+](=O)[O-])cc3)o2)n1N 41.3%
COc1cc(NC(=O)CCNC(=O)Cn2cnc3ccccc3c2=O)cc(OC)c1OC 10.9%
COc1ccc(NC(=O)CSc2nc3c(c(=O)n2-c2ccccc2)SCC3)c(OC)c1 2.7%
O=C1C2C3C=CC(C3)C2C(=O)N1Cc1ccccc1 (configuration not stated) 10%
Cc1nnc(N/N=C/c2ccc(-c3ccccc3F)o2)n1N 33.4%
CCOC(=O)c1ccccc1N/C=C1\CCCCC1=O -11.5%
O=S(=O)(c1ccc2c(c1)oc1ccccc12)N1CCOCC1 3.7%

inhibition, active:
COc1ccc(N=Cc2c(O)ccc3ccccc23)cc1 68.5%
Cc1cccc(/C=N/NC(=O)CNc2cccc3ccccc23)n1 61.8%
CCN(CC)c1ccc(O)c(C=Nc2ccc(C)c(C)c2)c1 57%
CCOC(=O)N1CCc2c(sc3c2C(=O)NC(c2ccccc2)N3)C1 (configuration not stated) 60.6%
CC1CCC/C(=C\Nc2ccc(O)cc2)C1=O (configuration not stated) 57.1%
